# Source: the supplement of paper PMC9897528
# System: Scedosporium aurantiacum CBS 136046
# Experiment: growth inhibition relative to DMSO control (OD600); higher = more antifungal activity, active = 80 or more; extreme values may be limits of the assay
# Conditions: 5 µM; 72 h; 37 °C
# 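Further: conidia screened in RPMI 1640 medium under 5% CO2, growth read by spectrophotometer, medium with 0.5% DMSO serving as the untreated reference.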
row,Compound,growth inhibition
1,COc1cc(C)c2c(Oc3cccc(C(F)(F)F)c3)c(OC)cc(NC(C)CCCN)c2n1 (stereo not drawn),33.4% (inactive)
2,C[C@@H](NC(=O)c1ccccc1-c1ccccc1)B(O)O,0.688% (inactive)
3,CCC(C)(C)c1ccc(CC(C)CN2C[C@@H](C)O[C@@H](C)C2)cc1 (stereo partly drawn),84.7% (active)
4,Nc1nc2c(Cc3cccnc3)c[nH]c2c(=O)[nH]1,2.57% (inactive)
5,CCc1nc(N)nc(N)c1C#CC(C)c1cc(OC)cc(-c2ccncc2)c1 (stereo not drawn),48.8% (inactive)
6,O=C(c1cc(O)nc2ccccc12)N1CCN(c2ccccc2)CC1,5.66% (inactive)
7,CCCC(=O)OCCc1ccccc1,0% (inactive)
8,Cc1ncc([N+](=O)[O-])n1CC(O)CN1CCOCC1 (stereo not drawn),31% (inactive)
9,COC(=O)Nc1nc2cc(Sc3ccccc3)ccc2[nH]1,0.273% (inactive)
10,NC(=O)C(c1ccccc1)(c1ccccc1)[C@H]1CCCN(CCc2ccc3c(c2)CCO3)C1,13.5% (inactive)
11,CC(=O)N1CCN(c2ccc(OCC3COC(Cn4ccnc4)(c4ccc(Cl)cc4Cl)O3)cc2)CC1 (stereo not drawn),83.2% (active)
12,O=C(N[C@H](CCS)C(=O)N[C@H](Cc1ccccc1)C(=O)O)c1cc2ccccc2[nH]1,23.5% (inactive)
13,Clc1cccc(-c2nnc(-c3ccccc3)o2)c1,1.29% (inactive)
14,CC1(C)C[C@H]1C(=O)N/C(=C\CCCCSC[C@@H](N)C(=O)O)C(=O)O,4.68% (inactive)
15,CC(=O)Nc1cc(NS(=O)(=O)c2ccc(Cl)cc2)cc2c(Cl)[nH]nc12,21.6% (inactive)
16,COc1ccc(SCC(=O)N2c3ccccc3Sc3ccccc32)cc1,19.3% (inactive)
17,COc1ccc2cc3[n+](cc2c1OCCN(CCn1cncn1)Cc1ccc(F)cc1F)CCc1cc2c(cc1-3)OCO2,2.66% (inactive)
18,NC(=O)c1cnc2ccc(S(=O)(=O)c3ccccc3)cc2c1Nc1ccc(O)cc1,32.1% (inactive)
19,Fc1ccc2c(/C=C/c3cccnc3)c[nH]c2c1,5.3% (inactive)

row,Compound,growth inhibition
1,O=C(Nc1nnc(-c2ccc(Cl)cc2)o1)c1nc2ccccc2s1,15.8% (inactive)
2,O[C@@](Cn1cnnn1)(c1ccc(F)cc1F)C(F)(F)c1ccc(-c2ccc(OCC(F)(F)F)cc2)cn1,47.1% (inactive)
3,CCC(CC)[C@H](NC(C)=O)[C@@H]1[C@H](O)[C@@H](C(=O)O)C[C@H]1NC(=N)N,14.3% (inactive)
4,NC(=O)c1ccccc1NC(=O)c1ccc(C(=O)Nc2ccccc2C(N)=O)cc1,11.5% (inactive)
5,O=c1cc(Nc2ccc3ccccc3c2)[nH]c(=O)[nH]1,0.738% (inactive)
6,CNC(=O)C1O[C@@H](n2cnc3c(NCc4cccc(I)c4)nc(Cl)nc32)[C@H](O)[C@@H]1O (stereo partly drawn),3.52% (inactive)
7,c1cc(CN2CCCNCCNCCCNCC2)ccc1CN1CCCNCCNCCCNCC1,6.54% (inactive)
8,Cc1cccc(CC(=O)N[C@H]2CCOC2=O)c1,16.6% (inactive)
9,FC(F)(F)c1cc(C(F)(F)F)c2ccc3nc(-c4nnco4)cn3c2n1,4.29% (inactive)
10,N[C@H](CCC(=O)N[C@@H](Cc1c[nH]c2ccccc12)C(=O)O)C(=O)O,1.28% (inactive)
11,O=C(Nc1ncc(Cc2cccc3ccccc23)s1)C1CCCCC1,4.7% (inactive)
12,CONC(=N)c1ccc(-c2ccc(-c3ccc(C(=N)NOC)cc3)o2)cc1,29.9% (inactive)
13,CCCCCOc1ccc(/C=C2\Oc3c(ccc(O)c3O)C2=O)c(O)c1,1.85% (inactive)
14,Oc1ccc(NCc2ccccc2OCc2ccccc2)cc1,10% (inactive)
15,CC(C)Nc1nc2cc(Cl)c(Cl)cc2n1[C@H]1O[C@@H](CO)[C@H](O)[C@@H]1O,8.22% (inactive)
16,O=C(Cc1ccccc1F)Nc1nc2ccccc2[nH]1,23.9% (inactive)
17,NC(=O)c1[nH]c2ccc(S(N)(=O)=O)cc2c1-c1ccccc1,34.5% (inactive)
18,CCCCCCCc1[nH]c2ccccc2c(=O)c1O,8.25% (inactive)
19,O=S(=O)(NCB(O)O)c1cc2c(Cl)ccc(Cl)c2s1,5.78% (inactive)
